From PubChem BioAssay
The list is not random: actives were taken first. Their share in the collection is about 31%.
PLAP activator – activators of human placental alkaline phosphatase. 96,000 tested, 1.2% active. activation fold at 20 µM. purified PLAP enzyme, luminescent substrate read-out; stronger effect = higher value. AID 696; in the data active = activation fold above about 2
CYP2C19 act – activators of human cytochrome P450 2C19 | 96,000 tested, under 10 active | AID 1025 | activation factor at 5 µM | P33261 | recombinant CYP2C19, luciferin-H EGE luminescence; stronger effect = higher value; 0 = fully inhibited enzyme, 1 = untreated enzyme;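 active = activation factor of at least 2 at 5 µM in the primary screen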;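 note: 0 = wells with 2.5 mM tranylcypromine and 1 = vehicle-only wells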
CYP2C9 inhib – human CYP2C9 inhibition | CYP2C9 Supersomes, luciferin-H conversion, luminescence | inhibition, % at 5 µM | 96,000 tested, 20% active;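 active = blocking of liver enzyme CYP2C9 beyond about 50% at 5 µM, limit read from the data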
Target sequence (P11712 whole entry, looked up): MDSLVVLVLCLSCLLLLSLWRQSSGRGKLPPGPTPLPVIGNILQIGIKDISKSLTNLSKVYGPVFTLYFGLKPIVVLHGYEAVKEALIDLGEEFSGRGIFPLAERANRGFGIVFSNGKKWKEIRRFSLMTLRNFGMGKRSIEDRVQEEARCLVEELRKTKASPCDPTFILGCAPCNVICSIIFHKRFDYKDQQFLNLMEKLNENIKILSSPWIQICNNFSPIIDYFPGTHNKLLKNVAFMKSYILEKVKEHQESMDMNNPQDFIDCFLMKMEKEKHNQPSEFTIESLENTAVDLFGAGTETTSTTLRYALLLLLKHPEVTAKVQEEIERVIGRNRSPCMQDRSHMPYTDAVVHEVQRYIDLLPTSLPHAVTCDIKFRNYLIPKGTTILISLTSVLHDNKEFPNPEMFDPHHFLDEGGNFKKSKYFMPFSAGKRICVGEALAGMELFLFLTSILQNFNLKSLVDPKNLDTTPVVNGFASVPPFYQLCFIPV
CYP2C19 inhib – inhibitors of human CYP2C19. P33261. CYP2C19 Supersomes, luciferin-H EGE luminescence, 30 min. inhibition, % at 5 µM. 96,000 tested, 21% active;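 active = CYP2C19 inhibition above a set limit at 5 µM in the primary screen, cut at about 50% in these data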;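 note: plate controls were negative control wells for no effect and 2.5 mM tranylcypromine positive control for full effect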
CYP2C9 act – increases human cytochrome P450 2C9 activity. P11712. recombinant CYP2C9, luciferin-H conversion, luminescence; stronger effect = higher value; factor 1 = untreated enzyme, 0 = blocked. activation factor at 5 µM. 96,000 tested, 1.4% active;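 active = activation factor of 2 or more for CYP2C9 at a 5 µM dose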;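 note: 0 = sulfaphenazole-blocked wells and 1 = vehicle-only wells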
An asterisk follows results filed as active.

SMILES	PLAP activator	CYP2C19 act	CYP2C9 inhib	CYP2C19 inhib	CYP2C9 act
CC(=O)NC1(c2nnnn2CCOC(=O)Nc2ccc(Cl)cc2)CCCCC1	1.4	0.1	71*	95*	0.3
CCn1c(SCC(=O)NC2CCCC2)nnc1-c1c[nH]c2ccccc12	0.9	0.6	78*	42	0.2
Cn1cc(C(=O)c2ccc(Cl)cc2Cl)cc1C(=O)N/N=C(\N)COc1ccc(Cl)cc1Cl	1.7	0.6	86*	37	0.1
CCOc1ccc(C(=O)OCC(=O)NCc2ccco2)cc1OCC	1.7	0.3	-6	70*	1.1
CCOc1cc2c3c(c1)C1(OCCO1)C(=O)N3C(C)(C)CC2C (stereo not given)	1.7	0.7	17	33	0.8
Cc1cc(S(=O)(=O)N2CCCC2)c(C)s1	1	0.9	-7	14	1.1
COc1ccccc1Nc1nc(-c2sc(NC(=O)c3ccco3)nc2C)cs1	0.9	0.9	63*	10	0.4
Cc1ccc(NC(=O)C2C(c3ccccc3)C2(Cl)Cl)c(C)c1 (stereo not given)	0.6	0	52*	97*	0.5
COC(=O)c1c(NC(=O)c2ccc(C)c(S(=O)(=O)Nc3ccccc3C)c2)sc2c1CCCC2	1.5	1	59*	2	0.4
CCOC(=O)Cn1c(=O)oc2cc(S(=O)(=O)Nc3cc(OCC)ccc3OCC)ccc21	1.1	0.3	74*	73*	0.3
Cn1c(SCc2ccc(C#N)cc2)nnc1-c1cccc(Cl)c1	1.1	0.3	47	74*	0.5
O=C(CCN1C(=O)COc2ccccc21)NCCN1CCN(c2ccccc2F)CC1	1.4	1	-11	0	1.1
Cc1nnc(SC(=O)N2c3ccccc3Sc3ccccc32)s1	1	0.8	20	17	0.8
COc1cc(C)c(Cl)cc1S(=O)(=O)N(C)C	1.4	0.8	-68	22	1.7
CCn1c(=O)cc(N2CCCCC2)[nH]c1=O	1.1	1.1	-20	-9	1.2
CC(C(=O)Nc1ccccc1)c1ccc(-c2ccccc2)c(F)c1 (stereo not given)	0.9	1.1	4	-12	1
CCC(=O)Nc1ccc(C(=O)c2ccccc2)cc1	1	0.8	-102	25	2*
CCOc1c2ccc(C(=O)NCc3ccccc3OC)cc2nn1CC	1	1	-12	2	1.1
COC(=O)C1=C(N)Oc2cc(C)n(C)c(=O)c2C1c1ccc(Cl)cc1 (stereo not given)	0.9	1.1	-25	-6	1.3
CCN1c2ccccc2-c2nc3ccccc3n2C1c1cccnc1 (stereo not given)	0.9	0.8	71*	15	0.3
O=C(Nc1nc2ccccc2n1CCN1CCCCC1)C1CCCCC1	1.6	0.8	6	16	0.9
Cc1cc(=O)oc2cc(OC(C)C)ccc12	0.8	0.9	4	7	1
Cc1cc(OCC(=O)Nn2cnnc2)ccc1Br	1.3	0	100*	100*	0
COc1ccc(OC)c(-n2c(SCC(C)=O)nnc2-c2cccc(S(=O)(=O)N(C)C)c2)c1	1.5	0.9	17	14	0.8
Cc1cc(C)cc(-n2nc(C)cc2N)c1	1	1	13	2	0.9
SMILES	PLAP activator	CYP2C19 act	CYP2C9 inhib	CYP2C19 inhib	CYP2C9 act
Cc1cc(C)cc(Oc2cc(NC(=O)c3cn(C)nc3C)cc([N+](=O)[O-])c2)c1	0.9	0.8	48	24	0.5
CCOC(=O)c1sc(C)c2c1NC(C)(c1cccs1)NC2=O (stereo not given)	1	0.7	63*	31	0.4
CC(=O)OCCn1c(Br)nc2c1c(=O)[nH]c(=O)n2C	1.1	1	-5	1	1
O=C(c1ccco1)N1CCN(C(=O)c2cnn3c(C(F)(F)F)cc(-c4cccs4)nc23)CC1	1	0.7	16	30	0.8
CCOC(=O)N1CCN(C(=O)CSc2nnc(-c3cccc(OC)c3)o2)CC1	1.5	0.6	54*	40	0.5
O=C(Nc1ccccc1)C1CC=CCC1C(=O)OCC1CCCO1 (stereo not given)	1.2	0.8	8	22	0.9
CCOC(=O)C1CCCN(S(=O)(=O)c2ccc(F)c(C(=O)Nc3ccc(F)c(F)c3)c2)C1 (stereo not given)	1.1	0.4	60*	59*	0.4
COc1ccc2[nH]c(C)c(CCN(Cc3cccs3)C(=S)Nc3cccc(F)c3)c2c1	1.2	0.2	98*	78*	0
O=C(NNC(=O)c1cc(-c2ccc(Cl)c(Cl)c2)nc2ccccc12)Nc1ccccc1	1	0.8	33	18	0.7
COC(=O)c1c(CSc2ccc(Cl)cc2)noc1C(=O)NCc1ccco1	1	1	9	0	0.9
CC(C)Cn1c(C(C)C)nc([N+](=O)[O-])c1S(=O)(=O)c1ccc(F)cc1	1	0.3	13	66*	0.9
CCC(C)(C)n1nnnc1C(c1cc2cc(C)ccc2[nH]c1=O)N1CCCC1 (stereo not given)	1.2	1	17	1	0.8
O=C(NCCc1nc2ccccc2[nH]1)c1ccco1	1	0.5	21	55*	0.8
COc1ccc(CCNC(=O)Cc2ccc(OCc3ccccc3)c(OC)c2[N+](=O)[O-])cc1OCc1ccccc1	1.6	0.3	90*	74*	0.1
CN(C)CCN1C(=O)C(=O)/C(=C(/O)c2ccc(F)cc2)C1c1ccccc1 (stereo not given)	1.5	1.1	7	-6	0.9
CCc1nc(SCC(=O)c2ccc(Cl)s2)c2oc3ccccc3c2n1	0.8	0.6	75*	42	0.3
CC(C)Oc1ccccc1-c1nc(SCC(=O)O)n[nH]1	0.8	1	-7	-2	1.1
CCOC(=O)COc1ccc(Oc2nc(C)cc(OC)n2)nn1	0.9	1.1	-14	-7	1.1
O=C(CCNS(=O)(=O)c1cccc2nsnc12)NCCc1ccccc1	1	0.5	-18	52*	1.2
CC(C)(C)C(=O)Nc1ccccc1C(=O)NCc1ccco1	1	0.6	31	36	0.7
CN(NC(=O)c1ccc(Cl)cc1)c1cccc(Cl)n1	1	0.4	-22	56*	1.2
Cc1cc(NC(=O)Cn2c(C)nc3ccccc3c2=O)ccc1Br	0.9	0.6	60*	38	0.4
CCCCC(c1nnnn1CC1CCCO1)N1CCN(c2cc(Cl)ccc2C)CC1 (stereo not given)	1.5	0	90*	96*	0.1
O=C(O)c1ccc(OCC(O)Cn2cnc3ccccc32)cc1 (stereo not given)	0.8	1.1	-11	-9	1.1
S=C(NCc1cccs1)Nc1cccc(Cl)c1	0.9	0.4	6	62*	0.9
CCc1ccccc1NC(=O)C(Cc1cccc(OC)c1OC)c1nn[nH]n1 (stereo not given)	1.4	1	50*	0	0.5
Cn1ccnc1C(O)c1ccc(OCc2ccccc2)cc1 (stereo not given)	1.6	0.5	14	51*	0.9
